Measurements: article PMC11006913
Positions count from the first letter of the chain named.

Experiments:
Assay in all cases: PBM; 200 nM protein, PBS
Conditions in all cases: dsDNA, one strand shown
SHOX [1] = biological target: SHOX (Homo sapiens, UniProt O15266 103-189)
HOXB6 [2] = biological target: HOXB6 (Homo sapiens, UniProt P17509 132-218, K202E)
SHOX [3] = biological target: SHOX (Homo sapiens, UniProt O15266 103-189, R173C)
HOXB6 [4] = biological target: HOXB6 (Homo sapiens, UniProt P17509 132-218)
Chain of HOXB6 (Homo sapiens, UniProt P17509 132-218) (P17509 132-218): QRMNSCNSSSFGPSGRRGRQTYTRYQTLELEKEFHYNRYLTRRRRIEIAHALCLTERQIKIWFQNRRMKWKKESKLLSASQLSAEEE

ALX4 [5] = biological target: ALX4 (Homo sapiens, UniProt Q9H161 200-286)
Chain of ALX4 (Homo sapiens, UniProt Q9H161 200-286) (Q9H161 200-286): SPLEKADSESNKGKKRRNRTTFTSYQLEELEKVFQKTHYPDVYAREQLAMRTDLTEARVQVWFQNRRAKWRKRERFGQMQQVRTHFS

ALX4 [6] = biological target: ALX4 (Homo sapiens, UniProt Q9H161 200-286, Q225E)
Chain of ALX4 (Homo sapiens, UniProt Q9H161 200-286, Q225E) (Q9H161 200-286 Q225E): as the sequence (Q9H161 200-286) above, with Q26E counted along it

PAX4 [7] = biological target: T1, PAX4 (Homo sapiens, UniProt O43316 9-242, R200K)
T1 sequence: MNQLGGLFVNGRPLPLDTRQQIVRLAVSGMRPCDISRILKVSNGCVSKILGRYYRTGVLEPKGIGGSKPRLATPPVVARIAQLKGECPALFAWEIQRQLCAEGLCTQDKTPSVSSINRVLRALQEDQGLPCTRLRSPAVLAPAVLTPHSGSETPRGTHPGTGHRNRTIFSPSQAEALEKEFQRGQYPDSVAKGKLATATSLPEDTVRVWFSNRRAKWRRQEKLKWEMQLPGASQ

PRRX1 [8] = biological target: PRRX1 (Homo sapiens, UniProt P54821 80-166, F113S)
Chain of PRRX1 (Homo sapiens, UniProt P54821 80-166, F113S) (P54821 80-166 F113S): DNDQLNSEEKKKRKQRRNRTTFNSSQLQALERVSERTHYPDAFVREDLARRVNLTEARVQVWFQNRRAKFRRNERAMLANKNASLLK

PAX4 [9] = biological target: T2, PAX4 (Homo sapiens, UniProt O43316 9-242)
T2 sequence: T1 sequence with K192R

ALX1 [10] = biological target: ALX1 (Homo sapiens, UniProt Q15699 118-204, L144V)
Chain of ALX1 (Homo sapiens, UniProt Q15699 118-204, L144V) (Q15699 118-204 L144V): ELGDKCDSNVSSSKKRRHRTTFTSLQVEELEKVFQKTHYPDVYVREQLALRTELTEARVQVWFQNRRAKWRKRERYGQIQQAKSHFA

ALX3 [11] = biological target: ALX3 (Homo sapiens, UniProt O95076 139-225, N203Q)
Chain of ALX3 (Homo sapiens, UniProt O95076 139-225, N203Q) (O95076 139-225 N203Q): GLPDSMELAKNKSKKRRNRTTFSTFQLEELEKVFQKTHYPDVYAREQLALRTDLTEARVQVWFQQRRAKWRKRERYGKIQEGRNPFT

PAX4 [12] = biological target: T3, PAX4 (Homo sapiens, UniProt O43316 9-242, R200Q)
T3 sequence: T1 sequence with K192Q

ALX1 [13] = biological target: ALX1 (Homo sapiens, UniProt Q15699 118-204, L144R)
Chain of ALX1 (Homo sapiens, UniProt Q15699 118-204, L144R) (Q15699 118-204 L144R): as the sequence (Q15699 118-204 L144V) above, with V27R counted along it

PAX4 [14] = biological target: T4, PAX4 (Homo sapiens, UniProt O43316 9-242, F177V)
T4 sequence: T1 sequence with F169V, K192R

ALX3 [15] = biological target: ALX3 (Homo sapiens, UniProt O95076 139-225)
Chain of ALX3 (Homo sapiens, UniProt O95076 139-225) (O95076 139-225): as the sequence (O95076 139-225 N203Q) above, with Q65N counted along it

PAX4 [16] = biological target: T5, PAX4 (Homo sapiens, UniProt O43316 9-242, F177Y)
T5 sequence: T1 sequence with F169Y, K192R

PROP1 [17] = biological target: PROP1 (Homo sapiens, UniProt O75360 56-141)
Chain of PROP1 (Homo sapiens, UniProt O75360 56-141) (O75360 56-141): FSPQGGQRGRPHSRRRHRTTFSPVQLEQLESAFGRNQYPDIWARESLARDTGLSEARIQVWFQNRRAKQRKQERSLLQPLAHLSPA

PROP1 [18] = biological target: PROP1 (Homo sapiens, UniProt O75360 56-141, R99H)
Chain of PROP1 (Homo sapiens, UniProt O75360 56-141, R99H) (O75360 56-141 R99H): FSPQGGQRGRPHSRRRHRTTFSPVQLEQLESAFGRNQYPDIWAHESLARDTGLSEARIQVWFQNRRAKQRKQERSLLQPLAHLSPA

ALX3 [19] = biological target: ALX3 (Homo sapiens, UniProt O95076 139-225, L168Q)
Chain of ALX3 (Homo sapiens, UniProt O95076 139-225, L168Q) (O95076 139-225 L168Q): as the sequence (O95076 139-225 N203Q) above, with L30Q, Q65N counted along it

ALX3 [20] = biological target: ALX3 (Homo sapiens, UniProt O95076 139-225, L168V)
Chain of ALX3 (Homo sapiens, UniProt O95076 139-225, L168V) (O95076 139-225 L168V): as the sequence (O95076 139-225 N203Q) above, with L30V, Q65N counted along it

PROP1 [21] = biological target: PROP1 (Homo sapiens, UniProt O75360 56-141, F88S)
Chain of PROP1 (Homo sapiens, UniProt O75360 56-141, F88S) (O75360 56-141 F88S): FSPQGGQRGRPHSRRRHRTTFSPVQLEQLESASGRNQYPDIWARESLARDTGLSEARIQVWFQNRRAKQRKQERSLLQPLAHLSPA

PAX4 [22] = biological target: T6, PAX4 (Homo sapiens, UniProt O43316 9-242, R227W)
T6 sequence: T1 sequence with K192R, R219W

ALX1 [23] = biological target: ALX1 (Homo sapiens, UniProt Q15699 118-204)
Chain of ALX1 (Homo sapiens, UniProt Q15699 118-204) (Q15699 118-204): as the sequence (Q15699 118-204 L144V) above, with V27L counted along it

ALX3 [24] = biological target: ALX3 (Homo sapiens, UniProt O95076 139-225, N203S)
Chain of ALX3 (Homo sapiens, UniProt O95076 139-225, N203S) (O95076 139-225 N203S): as the sequence (O95076 139-225 N203Q) above, with Q65S counted along it

PRRX1 [25] = biological target: PRRX1 (Homo sapiens, UniProt P54821 80-166)
Chain of PRRX1 (Homo sapiens, UniProt P54821 80-166) (P54821 80-166): as the sequence (P54821 80-166 F113S) above, with S34F counted along it

HOXB9 = HOXB9 (Homo sapiens, UniProt P17482 171-250)
Chain of HOXB9 (P17482 171-250): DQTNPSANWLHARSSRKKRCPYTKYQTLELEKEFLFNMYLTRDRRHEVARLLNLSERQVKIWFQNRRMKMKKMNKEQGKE

HOXC10 [26] = biological target: HOXC10 (Homo sapiens, UniProt Q9NYD6 254-340)
Chain of HOXC10 (Homo sapiens, UniProt Q9NYD6 254-340) (Q9NYD6 254-340): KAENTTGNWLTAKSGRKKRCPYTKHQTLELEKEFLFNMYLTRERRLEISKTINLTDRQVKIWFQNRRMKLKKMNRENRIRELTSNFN

HOXD13 [27] = biological target: HOXD13 (Homo sapiens, UniProt P35453 263-343, T313R)
Chain of HOXD13 (Homo sapiens, UniProt P35453 263-343, T313R) (P35453 263-343 T313R): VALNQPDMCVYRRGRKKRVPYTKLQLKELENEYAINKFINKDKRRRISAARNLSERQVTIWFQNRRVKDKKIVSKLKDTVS

HOXD13 [28] = biological target: HOXD13 (Homo sapiens, UniProt P35453 263-343)
Chain of HOXD13 (Homo sapiens, UniProt P35453 263-343) (P35453 263-343): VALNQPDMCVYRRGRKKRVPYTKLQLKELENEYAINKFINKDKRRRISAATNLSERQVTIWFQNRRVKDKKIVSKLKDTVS

HOXC10 [29] = biological target: HOXC10 (Homo sapiens, UniProt Q9NYD6 254-340, K271E)
Chain of HOXC10 (Homo sapiens, UniProt Q9NYD6 254-340, K271E) (Q9NYD6 254-340 K271E): as the sequence (Q9NYD6 254-340) above, with K18E counted along it

HOXD13 [30] = biological target: HOXD13 (Homo sapiens, UniProt P35453 263-343, T313A)
Chain of HOXD13 (Homo sapiens, UniProt P35453 263-343, T313A) (P35453 263-343 T313A): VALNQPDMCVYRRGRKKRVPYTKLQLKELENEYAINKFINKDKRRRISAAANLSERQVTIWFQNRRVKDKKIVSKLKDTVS

HESX1 [31] = biological target: HESX1 (Homo sapiens, UniProt Q9UBX0 95-180, R109Q)
Chain of HESX1 (Homo sapiens, UniProt Q9UBX0 95-180, R109Q) (Q9UBX0 95-180 R109Q): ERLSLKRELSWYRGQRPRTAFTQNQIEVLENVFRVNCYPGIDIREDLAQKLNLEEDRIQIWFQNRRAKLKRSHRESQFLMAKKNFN

HESX1 [32] = biological target: HESX1 (Homo sapiens, UniProt Q9UBX0 95-180, P111T)
Chain of HESX1 (Homo sapiens, UniProt Q9UBX0 95-180, P111T) (Q9UBX0 95-180 P111T): as the sequence (Q9UBX0 95-180 R109Q) above, with Q15R, P17T counted along it

HOXA2 [33] = biological target: HOXA2 (Homo sapiens, UniProt O43364 129-215, R185T)
Chain of HOXA2 (Homo sapiens, UniProt O43364 129-215, R185T) (O43364 129-215 R185T): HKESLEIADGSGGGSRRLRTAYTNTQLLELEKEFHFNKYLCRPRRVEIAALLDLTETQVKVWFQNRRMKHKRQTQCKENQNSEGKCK

HOXA2 [34] = biological target: HOXA2 (Homo sapiens, UniProt O43364 129-215, R185K)
Chain of HOXA2 (Homo sapiens, UniProt O43364 129-215, R185K) (O43364 129-215 R185K): as the sequence (O43364 129-215 R185T) above, with T57K counted along it

HOXA2 [35] = biological target: HOXA2 (Homo sapiens, UniProt O43364 129-215, Y150S)
Chain of HOXA2 (Homo sapiens, UniProt O43364 129-215, Y150S) (O43364 129-215 Y150S): as the sequence (O43364 129-215 R185T) above, with Y22S, T57R counted along it

HOXA2 [36] = biological target: HOXA2 (Homo sapiens, UniProt O43364 129-215)
Chain of HOXA2 (Homo sapiens, UniProt O43364 129-215) (O43364 129-215): as the sequence (O43364 129-215 R185T) above, with T57R counted along it

Chain of SHOX (Homo sapiens, UniProt O15266 103-189, R173C) (O15266 103-189 R173C): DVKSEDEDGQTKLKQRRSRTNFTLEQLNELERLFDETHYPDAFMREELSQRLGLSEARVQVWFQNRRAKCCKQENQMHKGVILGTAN
Chain of SHOX (Homo sapiens, UniProt O15266 103-189) (O15266 103-189): as the sequence (O15266 103-189 R173C) above, with C71R counted along it
Chain of HOXB6 (Homo sapiens, UniProt P17509 132-218, K202E) (P17509 132-218 K202E): as the sequence (P17509 132-218) above, with K71E counted along it

GCAGAGCC
binding signal (SHOX [1]): 7.11 upbm affinity estimate (log intensity, higher = more binding, comparable within an allelic series)
binding signal (HOXB6 [2]): 8.95 upbm affinity estimate (log intensity, higher = more binding, comparable within an allelic series)
binding signal (SHOX [3]): 7.16 upbm affinity estimate (log intensity, higher = more binding, comparable within an allelic series)
binding signal (HOXB6 [4]): 8.72 upbm affinity estimate (log intensity, higher = more binding, comparable within an allelic series)

CCCTCCCG
binding signal (SHOX [1]): 6.94 upbm affinity estimate (log intensity, higher = more binding, comparable within an allelic series)
binding signal (ALX4 [5]): 8.02 upbm affinity estimate (log intensity, higher = more binding, comparable within an allelic series)
binding signal (ALX4 [6]): 8.18 upbm affinity estimate (log intensity, higher = more binding, comparable within an allelic series)
binding signal (SHOX [3]): 7.03 upbm affinity estimate (log intensity, higher = more binding, comparable within an allelic series)

CTAATTTA
binding signal (SHOX [1]): 11.5 upbm affinity estimate (log intensity, higher = more binding, comparable within an allelic series)
binding signal (ALX4 [5]): 13.7 upbm affinity estimate (log intensity, higher = more binding, comparable within an allelic series)
binding signal (PAX4 [7]): 11.7 upbm affinity estimate (log intensity, higher = more binding, comparable within an allelic series)
binding signal (PRRX1 [8]): 11.1 upbm affinity estimate (log intensity, higher = more binding, comparable within an allelic series)
binding signal (PAX4 [9]): 12.3 upbm affinity estimate (log intensity, higher = more binding, comparable within an allelic series)
binding signal (ALX4 [6]): 12.6 upbm affinity estimate (log intensity, higher = more binding, comparable within an allelic series)
binding signal (ALX1 [10]): 11.4 upbm affinity estimate (log intensity, higher = more binding, comparable within an allelic series)
binding signal (ALX3 [11]): 8.44 upbm affinity estimate (log intensity, higher = more binding, comparable within an allelic series)
binding signal (PAX4 [12]): 11.9 upbm affinity estimate (log intensity, higher = more binding, comparable within an allelic series)
binding signal (SHOX [3]): 9.2 upbm affinity estimate (log intensity, higher = more binding, comparable within an allelic series)
binding signal (ALX1 [13]): 11.1 upbm affinity estimate (log intensity, higher = more binding, comparable within an allelic series)
binding signal (PAX4 [14]): 10.6 upbm affinity estimate (log intensity, higher = more binding, comparable within an allelic series)
binding signal (ALX3 [15]): 12.3 upbm affinity estimate (log intensity, higher = more binding, comparable within an allelic series)
binding signal (PAX4 [16]): 11 upbm affinity estimate (log intensity, higher = more binding, comparable within an allelic series)
binding signal (PROP1 [17]): 11 upbm affinity estimate (log intensity, higher = more binding, comparable within an allelic series)
binding signal (PROP1 [18]): 10.8 upbm affinity estimate (log intensity, higher = more binding, comparable within an allelic series)
binding signal (ALX3 [19]): 10.2 upbm affinity estimate (log intensity, higher = more binding, comparable within an allelic series)
binding signal (ALX3 [20]): 9.6 upbm affinity estimate (log intensity, higher = more binding, comparable within an allelic series)
binding signal (PROP1 [21]): 7.64 upbm affinity estimate (log intensity, higher = more binding, comparable within an allelic series)
binding signal (PAX4 [22]): 11 upbm affinity estimate (log intensity, higher = more binding, comparable within an allelic series)
binding signal (ALX1 [23]): 12.1 upbm affinity estimate (log intensity, higher = more binding, comparable within an allelic series)
binding signal (ALX3 [24]): 8.54 upbm affinity estimate (log intensity, higher = more binding, comparable within an allelic series)
binding signal (PRRX1 [25]): 13.3 upbm affinity estimate (log intensity, higher = more binding, comparable within an allelic series)

GATATGTA
binding signal (SHOX [1]): 8.18 upbm affinity estimate (log intensity, higher = more binding, comparable within an allelic series)
binding signal (HOXB9): 9.76 upbm affinity estimate (log intensity, higher = more binding, comparable within an allelic series)
binding signal (SHOX [3]): 7.81 upbm affinity estimate (log intensity, higher = more binding, comparable within an allelic series)

CGCCTCCC
binding signal (SHOX [1]): 7 upbm affinity estimate (log intensity, higher = more binding, comparable within an allelic series)
binding signal (PAX4 [7]): 9.2 upbm affinity estimate (log intensity, higher = more binding, comparable within an allelic series)
binding signal (PAX4 [9]): 9.23 upbm affinity estimate (log intensity, higher = more binding, comparable within an allelic series)
binding signal (PAX4 [12]): 9.17 upbm affinity estimate (log intensity, higher = more binding, comparable within an allelic series)
binding signal (SHOX [3]): 6.98 upbm affinity estimate (log intensity, higher = more binding, comparable within an allelic series)
binding signal (PAX4 [14]): 9.03 upbm affinity estimate (log intensity, higher = more binding, comparable within an allelic series)
binding signal (PAX4 [16]): 9.1 upbm affinity estimate (log intensity, higher = more binding, comparable within an allelic series)
binding signal (PAX4 [22]): 9.17 upbm affinity estimate (log intensity, higher = more binding, comparable within an allelic series)

CCCTTCGA
binding signal (SHOX [1]): 6.95 upbm affinity estimate (log intensity, higher = more binding, comparable within an allelic series)
binding signal (HOXC10 [26]): 10 upbm affinity estimate (log intensity, higher = more binding, comparable within an allelic series)
binding signal (HOXD13 [27]): 9.49 upbm affinity estimate (log intensity, higher = more binding, comparable within an allelic series)
binding signal (SHOX [3]): 7.13 upbm affinity estimate (log intensity, higher = more binding, comparable within an allelic series)
binding signal (HOXD13 [28]): 9.43 upbm affinity estimate (log intensity, higher = more binding, comparable within an allelic series)
binding signal (HOXC10 [29]): 10.1 upbm affinity estimate (log intensity, higher = more binding, comparable within an allelic series)
binding signal (HOXD13 [30]): 9.48 upbm affinity estimate (log intensity, higher = more binding, comparable within an allelic series)

AATTAGGG
binding signal (SHOX [1]): 11.7 upbm affinity estimate (log intensity, higher = more binding, comparable within an allelic series)
binding signal (PAX4 [7]): 11.6 upbm affinity estimate (log intensity, higher = more binding, comparable within an allelic series)
binding signal (PAX4 [9]): 12.2 upbm affinity estimate (log intensity, higher = more binding, comparable within an allelic series)
binding signal (ALX1 [10]): 11.4 upbm affinity estimate (log intensity, higher = more binding, comparable within an allelic series)
binding signal (PAX4 [12]): 11.8 upbm affinity estimate (log intensity, higher = more binding, comparable within an allelic series)
binding signal (SHOX [3]): 9.29 upbm affinity estimate (log intensity, higher = more binding, comparable within an allelic series)
binding signal (ALX1 [13]): 10.8 upbm affinity estimate (log intensity, higher = more binding, comparable within an allelic series)
binding signal (PAX4 [14]): 10.3 upbm affinity estimate (log intensity, higher = more binding, comparable within an allelic series)
binding signal (PAX4 [16]): 10.8 upbm affinity estimate (log intensity, higher = more binding, comparable within an allelic series)
binding signal (HESX1 [31]): 8.69 upbm affinity estimate (log intensity, higher = more binding, comparable within an allelic series)
binding signal (PROP1 [18]): 10.9 upbm affinity estimate (log intensity, higher = more binding, comparable within an allelic series)
binding signal (HESX1 [32]): 10.1 upbm affinity estimate (log intensity, higher = more binding, comparable within an allelic series)
binding signal (PAX4 [22]): 10.8 upbm affinity estimate (log intensity, higher = more binding, comparable within an allelic series)
binding signal (ALX1 [23]): 12 upbm affinity estimate (log intensity, higher = more binding, comparable within an allelic series)

GGAGGGAA
binding signal (SHOX [1]): 7.13 upbm affinity estimate (log intensity, higher = more binding, comparable within an allelic series)
binding signal (PRRX1 [8]): 9.41 upbm affinity estimate (log intensity, higher = more binding, comparable within an allelic series)
binding signal (SHOX [3]): 7.16 upbm affinity estimate (log intensity, higher = more binding, comparable within an allelic series)
binding signal (PRRX1 [25]): 9.45 upbm affinity estimate (log intensity, higher = more binding, comparable within an allelic series)

CGCCGAGC
binding signal (SHOX [1]): 7.14 upbm affinity estimate (log intensity, higher = more binding, comparable within an allelic series)
binding signal (PAX4 [7]): 9.36 upbm affinity estimate (log intensity, higher = more binding, comparable within an allelic series)
binding signal (PAX4 [9]): 9.47 upbm affinity estimate (log intensity, higher = more binding, comparable within an allelic series)
binding signal (ALX3 [11]): 7.72 upbm affinity estimate (log intensity, higher = more binding, comparable within an allelic series)
binding signal (PAX4 [12]): 9.48 upbm affinity estimate (log intensity, higher = more binding, comparable within an allelic series)
binding signal (SHOX [3]): 7.23 upbm affinity estimate (log intensity, higher = more binding, comparable within an allelic series)
binding signal (PAX4 [14]): 9.31 upbm affinity estimate (log intensity, higher = more binding, comparable within an allelic series)
binding signal (ALX3 [15]): 7.76 upbm affinity estimate (log intensity, higher = more binding, comparable within an allelic series)
binding signal (PAX4 [16]): 9.32 upbm affinity estimate (log intensity, higher = more binding, comparable within an allelic series)
binding signal (ALX3 [19]): 7.81 upbm affinity estimate (log intensity, higher = more binding, comparable within an allelic series)
binding signal (ALX3 [20]): 7.74 upbm affinity estimate (log intensity, higher = more binding, comparable within an allelic series)
binding signal (PAX4 [22]): 9.41 upbm affinity estimate (log intensity, higher = more binding, comparable within an allelic series)
binding signal (ALX3 [24]): 7.79 upbm affinity estimate (log intensity, higher = more binding, comparable within an allelic series)

CGCCCGAC
binding signal (SHOX [1]): 7.09 upbm affinity estimate (log intensity, higher = more binding, comparable within an allelic series)
binding signal (HOXA2 [33]): 7.5 upbm affinity estimate (log intensity, higher = more binding, comparable within an allelic series)
binding signal (SHOX [3]): 7.2 upbm affinity estimate (log intensity, higher = more binding, comparable within an allelic series)
binding signal (HOXA2 [34]): 10.3 upbm affinity estimate (log intensity, higher = more binding, comparable within an allelic series)
binding signal (HOXA2 [35]): 10.6 upbm affinity estimate (log intensity, higher = more binding, comparable within an allelic series)
binding signal (HOXA2 [36]): 7.16 upbm affinity estimate (log intensity, higher = more binding, comparable within an allelic series)
